{"source": "PubChem BioAssay (NCI)", "note": "About 83,000 compounds went through this panel and 20% of them were active in at least one assay; those are over-represented in the sample as a whole.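 In brief: 96-well plates, 48 h treatment, single concentration, percent growth endpoint.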 Active and inactive are the calls of the source. The calls were made as follows: active = growth percent below 10; inactive = the rest."}
{"system": "MDA-MB-468 breast", "test": "NCI-60 one-dose screen, 48 h (100 = growth as untreated, 0 = no growth, -100 = all killed)", "conditions": "10 µM unless noted"}
{"smiles": "COc1cc(C(=O)/C=C/c2c(C(F)(F)F)nc3sccn23)cc(OC)c1OC", "growth": "-53.4% (active)"}
{"smiles": "CCOC(=O)c1c(C)n(-c2ccc(Cl)cc2)c2ccc(OC(=O)/C=C/c3ccccc3)cc12", "growth": "22.9% (inactive)"}
{"smiles": "CCc1ccc(C(=Nc2ccc(N(C)C(=O)CN3CCN(C)CC3)cc2)c2c(O)[nH]c3ccc(C(=O)OC)cc23)cc1", "growth": "-75.6% (active)"}
{"smiles": "O=C1/C(=C/c2ccc3c(c2)OCO3)SC(=S)N1CCc1ccc(O)cc1", "growth": "67.8% (inactive)"}
{"smiles": "COc1cccc2c1C(=O)c1c(O)c3c(c(O)c1C2=O)C[C@@](O)(/C(C)=N/NC(=O)c1cccc([N+](=O)[O-])c1)C[C@@H]3OC1CC(N)C(O)C(C)O1", "note": "(some centres undefined)", "growth": "-18.9% (active)"}
{"smiles": "CC(C)(C)OC(=O)NCCc1ccc(N=C=S)cc1", "growth": "60.6% (inactive)"}
{"smiles": "Cc1cc(Nc2cc(N3CCN(C)CC3)nc(/C=C/c3ccccc3)n2)n[nH]1", "growth": "-17.8% (active)"}
{"smiles": "Cc1cc(=O)oc2cc(OCCn3c(C)nn(-c4ccc(Cl)cc4)c3=O)ccc12", "growth": "16.1% (inactive)"}
{"smiles": "NS(=O)(=O)c1ccc(CCN2C(=O)C3C(C2=O)C2(Cl)C(Cl)=C(Cl)C3(Cl)C2(Cl)Cl)cc1", "note": "(centres undefined)", "growth": "109% (inactive)"}
{"smiles": "COc1cc2nccc(Oc3ccc(NC(=O)C4(C(=O)Nc5c(F)cc(F)cc5F)CC4)cc3)c2cc1Oc1ccc(N)cn1", "growth": "33.3% (inactive)"}
{"smiles": "N#CCNc1ccccc1N", "growth": "108% (inactive)"}
{"smiles": "O=C1C(SCc2ccccc2)=C(Cl)CN1c1ccccc1", "growth": "79.7% (inactive)"}
{"smiles": "Cc1ccc(CCCC(=O)O)c(C)c1", "growth": "91.7% (inactive)"}
{"smiles": "CCCCNC(=O)Oc1ccc2c(=O)c3sc4c(=O)c5ccccc5c(=O)c4c3c(=O)c2c1", "growth": "-48.3% (active)"}
